# SW480 rereplic – induces DNA re-replication in SW480 colon adenocarcinoma cells; SW480 DNA re-replication, Hoechst DNA content imaging, 48 h; Potency, µM (doses to about 46.1 µM), without a hit: at the highest dose re-replication activation, most hits filed as activators; 1.8% of 340,000 active; note: potency is the fitted concentration of half-maximal effect; % of control where 0% means no effect; nearly all actives have a fitted effect of over 55% in size
#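 250 cells/well; 23 nL cpd via pin tool; 48 hr, 37 C, 5% CO2; Hoechst 40 min; imager read of total nuclear intensity, ex 405/em 500-530 nm.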
# MCF10A rerep – inducers of DNA re-replication in MCF 10A breast cells; MCF 10A DNA re-replication, Hoechst nuclear intensity, 48 h; Potency, µM (top dose mostly 46.1 µM), without a hit: at the highest dose activity, positive = re-replication, usual class: activators; 2.9% of 350,000 active; AID 624296; note: potency is the fitted concentration of half-maximal effect; % of control where 0% means no effect; nearly all actives have a fitted effect of over 50% in size
# IL1B secr inh – inhibitors of inflammasome signaling (IL-1 beta secretion). THP-1 LPS/ATP IL-1B secretion, AlphaLISA, 16 h; stronger effect = lower value. activity change, % at 57.5 µM. 4.7% of 360,000 active. AID 743279; in the data active = activity change below about -50%; inconclusive = mostly about -30% to -49%; note: % is set by controls: 0 for no effect and ±100 for the full control effect
#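 THP-1 cells pretreated 1 hr with compounds (up to 57.5 uM final), then stimulated with LPS (250 ng/mL final) plus ATP (1.25 mM final); secreted IL-1B measured by AlphaLISA after 16 hr, decreased signal indicating inhibition.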
# KB-V1 cytotox – kills drug-selected multidrug resistant KB-V1 cells | KB-V1 MDR cells viability, CellTiter-Glo, 72 h | Potency, µM (highest dose often 46.1 µM), hits mostly cytotoxic | 3.4% of 400,000 active; note: potency is the fitted concentration of half-maximal effect; % is set by controls: 0 for no effect and ±100 for the full control effect; nearly all actives have a fitted effect of over 60% in size
#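 Drug-selected KB-V1 cells, grown in DMEM lacking phenol red with 10% FBS, receive compound titrations; after three days at 37 degrees C, surviving cell ATP is quantified by CellTiter-Glo luminescence and responses normalized and curve-fitted.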
# KB-3-1 cytotox – KB-3-1 parental cell cytotoxicity. KB-3-1 viability, CellTiter-Glo ATP luminescence, 72 h. 1.4% of 400,000 active. Potency, µM (doses to about 46.1 µM), hits mostly cytotoxic. AID 1347075; note: potency is the fitted concentration of half-maximal effect; % is set by controls: 0 for no effect and ±100 for the full control effect; nearly all actives have a fitted effect of over 60% in size
#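 KB-3-1 cells, DMEM (no phenol red) + 10% FBS; compound by pin transfer, 72 h, 37 °C. Readout: CellTiter-Glo luminescence after 10 min. Data normalized, curve-fitted.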
# The depositor's hits bear a star; i = inactive; ? = inconclusive; nt = no result shown; [ ] = remark or other dose. An excerpt weighted towards active compounds, which were near 9.9% of everything screened. Unless noted, calls come from the whole dose curve; as a rule, active = well fitted curve in the direction sought with a large enough effect; inconclusive = small, poorly fitted or top-dose-only effect, or another doubt; inactive = no such curve, though single readings can be large; an effect the other way counts as inactive or inconclusive.
SMILES,SW480 rereplic,MCF10A rerep,IL1B secr inh,KB-V1 cytotox,KB-3-1 cytotox
Cc1ccc(Cn2ccc(NC(=O)c3cc(-c4ccc(Cl)c(Cl)c4)on3)n2)cc1,nt,nt,nt,i,i
Cc1cc(C(=O)NCc2ccccc2)c2c(C)nn(-c3cccc(F)c3)c2n1,nt,nt,nt,?,i
CC[N+]1(C)CCC(O)(c2ccc(OC)cc2)C(C(=O)c2ccc(OC)cc2)C1 (stereo unspecified),2.9µM*,4.6µM*,-78*,?,?
CC1CCC(NC(=O)CN2CCN(S(=O)(=O)c3ccc(Br)s3)CC2)CC1 (stereo unspecified),nt,nt,-4,?,i
NC(=O)c1ccsc1NC(=O)c1ccc(N2CCCC2=O)cc1,-13%,-2%,-56*,i,i
CCOP(=O)(OCC)C(C)(C)NC(=O)Nc1ccc(Cl)c(Cl)c1,11%,-2%,-67*,?,?
C[C@@H]1CC=C[C@H]2[C@H]1C(=O)N(Cc1ccccc1)[C@H]2c1ccoc1,?,185%,23,i,i
O=C(Nc1ccccc1)Nc1cc(OCC(F)(F)F)cc(OCC(F)(F)F)c1,15%,21µM*,-103*,16µM*,?
Nc1nc2ccccc2n1CCOc1ccccc1Cl,9%,?,-80*,?,i
NC(=O)CSc1ccc2nnc(-c3ccncc3)n2n1,nt,nt,nt,i,i
COc1cc(NC(=O)c2cc3ccccc3cc2O)c(OC)cc1Cl,212%,?,?,?,?
O=C(Nc1ccccc1)N1CC=C(c2ccc(F)cc2)CC1,0%,5%,0,?,i
OCCN1CCN(c2nc(NCc3ccco3)c3ccccc3n2)CC1,?,?,-16,i,i
COc1ccccc1C(=O)N/C(=C\c1cn(S(=O)(=O)N(C)C)c2ccccc12)C(=O)N1CCCCC1,-18%,6%,-10,i,i
Cc1cc(NCCCn2ccnc2)n2ncc(-c3ccc(Cl)cc3)c2n1,?,-8%,?,i,i
CC(=O)Nc1cc(-c2cccc(C(=O)NCCN(C)C)c2)cn2c(-c3ccccc3)cnc12,nt,nt,-53*,i,i
CCCC(NCC(O)COc1ccc(-c2ccccc2)cc1)c1ccccc1 (stereo unspecified),5.2µM*,4.1µM*,-77*,?,?
Cc1ccc(C2CC(c3ccccc3)=NN2c2ccc(S(N)(=O)=O)cc2)cc1 (stereo unspecified),nt,nt,?,i,?
Cc1c(Cl)cccc1NC(=S)N1CCC(N(C)CC2CCCO2)CC1 (stereo unspecified),7%,11%,-11,i,i
CCOc1ccc(N(C)S(=O)(=O)c2ccc(C)c(C(=O)N3CCN(Cc4ccc5c(c4)OCO5)CC3)c2)cc1,22%,?,-89*,i,?
COC(=O)[C@@]12C[C@@H](CC(=O)NCc3ccc(C)o3)C(=O)N(Cc3cccc4ccccc34)C1=CCC(C)(C)C2,nt,nt,-18,?,i
O=C(NCc1ccccc1)c1ccccc1NC(=O)C1CCCCC1,-1%,15%,-17,?,i
COc1ccc(-c2oc(NC(=O)CSc3ncn[nH]3)c(C#N)c2-c2ccc(OC)cc2)cc1,35µM*,14µM*,0,i,i
CC(C)(C)c1ccc(C(=O)Nc2cccc([N+](=O)[O-])c2)cc1,-79%,?,-98*,12µM*,?
Cc1ccc(C(=O)c2cn(CC(=O)Nc3ccc4c(c3)OCCO4)c3nc(C)ccc3c2=O)cc1,nt,nt,nt,i,i
SMILES,SW480 rereplic,MCF10A rerep,IL1B secr inh,KB-V1 cytotox,KB-3-1 cytotox
CCO[C@H]1OC(C(=O)NCc2nc3ccccc3[nH]2)=C[C@@H](C2CC2)[C@@H]1CCCO,3.3µM*,3.7µM*,50,i,i
Cc1nc(N2CCCCC2)c2c(-c3cccs3)csc2n1,2%,21µM*,14,i,i
Cc1ccc(NC(=O)CN(c2ccccc2)S(=O)(=O)N(C)C)cc1Cl,nt,nt,nt,12µM*,?
CC(C)CC1Nc2ncnc(N3CCCCC3)c2N(Cc2ccccc2)C1=O (stereo unspecified),?,13%,-15,i,i
Cc1cc(O)c2c(c1O)C(=O)[C@]13C(=C2O)C(=O)[C@@H]2[C@@H](O)[C@H]1[C@@H]1[C@H](O)[C@H]3C(=O)C3=C(O)c4c(O)cc(C)c(O)c4C(=O)[C@]312,5%,-55%,-17,i,1.2µM*
CCCCc1nnc(SCc2cc(=O)c3cc(F)ccc3[nH]2)n1C,nt,nt,nt,i,i
OC[C@@H]1CN(Cc2ccco2)C[C@H](n2cnc3c(NCc4ccncc4)ncnc32)O1,nt,nt,12,i,i
COc1ccccc1N(CC(O)COc1ccccc1)S(=O)(=O)c1ccccc1 (stereo unspecified),?,6%,0,13µM*,i
CCOc1ccc2nc(N/C(N)=N/C(=S)Nc3cccc(OC)c3)nc(C)c2c1,?,10%,-55*,i,i
CC(=O)Nc1ccc(S(=O)(=O)N2CCCc3ccccc32)cc1,4.6µM*,9.2µM*,54,?,i
CCCN(CCC)CC(O)Cn1cc(/C=C/C(=O)c2ccccc2)c2ccccc21 (stereo unspecified),?,5.2µM*,-86*,i,?
Cc1ccc(NC(=S)/N=C(\N)Nc2nc(C)c3cc(C)c(C)cc3n2)cc1C,?,26%,-14,i,i
CN(C)c1ccc(NC(=O)CSc2nnc(-c3cccs3)n2Cc2ccco2)cc1,3%,27%,-18,7.3µM*,?
CN(Cc1ccc(OC(F)F)cc1)C(=O)c1cccc(S(=O)(=O)N2CCN(Cc3ccccc3)CC2)c1,-68%,-16%,-60*,?,15µM*
Cc1nc(N2CCCCC2)sc1C(=O)c1ccc(SCCO)c([N+](=O)[O-])c1,29%,?,-54*,15µM*,i
COc1ccc(-c2csc(NC(=O)CSCc3c(C)noc3C)n2)c(OC)c1,0%,10%,-53*,?,i
O=C(CSc1nc2nn(-c3ccccc3)c(=O)c-2c2n1CCCCC2)c1ccc(O)c(O)c1,?,7%,74,?,?
CCOC(=O)c1cnc2ccc(OC)cc2c1Nc1ccc2c(c1)OCCO2,9%,23%,25,?,?
Cc1cccc(NC(=O)CNC(=O)COc2ccc(C(=O)c3ccc(F)cc3)cc2)c1C,?,15µM*,41,?,6.5µM*
O=C(CSc1nnc(-c2ccncc2)o1)N1CCc2ccccc2C1,-4%,-1%,8,?,i
N#Cc1c(C(F)(F)F)cc(-c2ccc(Cl)c(Cl)c2)nc1SCCN1CCOCC1,16%,4.1µM*,25,?,i
COC(=O)c1ccccc1NC(=O)c1nc(SCc2ccccc2C)ncc1Cl,nt,nt,nt,i,i
CCCN(CC(=O)Nc1ccccc1C)C(=O)c1ccc(N2CCOCC2)c([N+](=O)[O-])c1,1%,-1%,-14,i,i
CC(Cc1ccccc1)NC(=O)CCNNC(=O)c1ccncc1 (stereo unspecified),nt,nt,9,i,i
Cn1ccsc1=NC(=O)c1ccc(S(C)(=O)=O)c([N+](=O)[O-])c1,16µM*,15µM*,-110*,nt,nt
Nc1ncnc2c(C3OC(CO)C(O)C3O)c[nH]c12 (stereo unspecified),0.21µM*,?,-104*,0.29µM*,0.18µM*
CC1(C)Oc2ccc3ccc(=O)oc3c2/C(=C/O)C1=O,-3%,-1%,-3,i,i
COc1cccc(NC(=O)CN(C)C(=O)Cc2cccc3ccccc23)c1,-6%,17%,38,i,i

# High-throughput results from PubChem BioAssay.
